# Measurements reported in PubChem BioAssay.
# Calls of active or inactive are those of the source.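 Rule for the calls, unless noted: active = at least 20% inhibition of 6-phosphogluconate dehydrogenase activity; inactive = the rest.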
# Legend:
# [1] = molecular target: 6-phosphogluconate dehydrogenase, decarboxylating (Homo sapiens) (UniProt P52209); assay: 6PGD enzyme inhibitors, primary screen, biochemical, human, recombinant enzyme, NADPH absorbance (AID 1159550); conditions: recombinant 6PGD, NADPH absorbance 341 nm; at 10 µM; stronger effect = higher value
# [2] = differential killing of epithelial or mesenchymal cells, primary screen, imaging, PC-3E GFP, TEM4-18 mCherry, co-culture (AID 1345086;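 active = compounds killing one labelled cell type while sparing the other, by normalised counts and ratio limits, not self-fluorescent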;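 for all read-outs here: cells exposed to compound for 72 h before imaging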;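 for red/green cell ratio (normalised): normalised mesenchymal count divided by normalised epithelial count so high means epithelial killing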); conditions: imaging cell counts, at 1 µM; for red/green cell ratio (normalised): actives lie on both sides, counts scaled to control wells, 1 = unselective
# [3] = molecular target: Mitogen-activated protein kinase 7 (Homo sapiens) (UniProt Q13164); assay: ERK5 transactivation activators in reporter cells, primary screen, cell-based, HTS (AID 1508626;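 active = luciferase signal above three times the same-plate solvent-only control wells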;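 note: luciferase driven by Gal4-ERK5 fusion binding five Gal4 sites before minimal TATA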); conditions: HeLa Gal4-ERK5 transactivation, 18 h, at 5 µM, stronger effect = higher value
# [4] = measured here: epithelial PC-3E GFP cell survival
# [5] = measured here: mesenchymal TEM4-18 mCherry cell survival
# 6-phosphogluconate dehydrogenase, decarboxylating (Homo sapiens), sequence (P52209 whole entry, looked up): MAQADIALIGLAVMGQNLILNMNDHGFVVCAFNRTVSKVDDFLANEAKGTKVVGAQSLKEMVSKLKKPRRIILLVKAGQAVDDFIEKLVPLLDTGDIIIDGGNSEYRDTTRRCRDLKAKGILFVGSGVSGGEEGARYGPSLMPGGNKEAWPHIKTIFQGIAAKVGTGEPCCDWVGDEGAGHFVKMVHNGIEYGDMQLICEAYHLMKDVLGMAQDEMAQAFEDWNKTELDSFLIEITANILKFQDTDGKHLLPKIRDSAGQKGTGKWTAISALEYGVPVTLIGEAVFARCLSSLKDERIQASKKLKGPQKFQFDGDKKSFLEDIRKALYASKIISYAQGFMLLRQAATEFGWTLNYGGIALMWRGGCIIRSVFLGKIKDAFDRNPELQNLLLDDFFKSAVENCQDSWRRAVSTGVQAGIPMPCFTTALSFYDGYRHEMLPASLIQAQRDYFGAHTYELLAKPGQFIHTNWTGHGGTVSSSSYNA
# Mitogen-activated protein kinase 7 (Homo sapiens), sequence (Q13164 whole entry, looked up, the tested form may be a part): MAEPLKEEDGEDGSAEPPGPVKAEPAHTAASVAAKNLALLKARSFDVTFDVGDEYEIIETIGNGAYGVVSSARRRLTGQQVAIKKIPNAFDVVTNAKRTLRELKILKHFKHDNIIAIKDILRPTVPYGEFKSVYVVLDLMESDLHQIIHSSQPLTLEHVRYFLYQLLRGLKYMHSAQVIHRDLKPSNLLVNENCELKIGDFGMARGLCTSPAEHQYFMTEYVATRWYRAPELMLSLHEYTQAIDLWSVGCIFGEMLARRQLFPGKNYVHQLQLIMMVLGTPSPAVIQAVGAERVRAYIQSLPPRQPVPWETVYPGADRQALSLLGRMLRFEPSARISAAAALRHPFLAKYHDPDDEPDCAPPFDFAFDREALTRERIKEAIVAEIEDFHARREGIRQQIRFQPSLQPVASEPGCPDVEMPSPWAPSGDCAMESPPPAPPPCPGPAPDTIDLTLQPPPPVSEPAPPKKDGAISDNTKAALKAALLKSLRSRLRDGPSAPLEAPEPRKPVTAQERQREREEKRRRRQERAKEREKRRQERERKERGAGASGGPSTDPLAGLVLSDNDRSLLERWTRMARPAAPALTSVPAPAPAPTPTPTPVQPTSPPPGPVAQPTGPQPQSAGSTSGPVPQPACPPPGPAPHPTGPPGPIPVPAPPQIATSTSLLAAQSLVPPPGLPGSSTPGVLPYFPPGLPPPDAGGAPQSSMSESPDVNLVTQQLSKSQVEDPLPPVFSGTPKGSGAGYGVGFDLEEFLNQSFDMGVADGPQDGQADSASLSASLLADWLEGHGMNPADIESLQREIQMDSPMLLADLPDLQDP
SMILES,inhibition [1],red/green cell ratio (normalised) [2],"normalised cell number [2, 4]","normalised cell number [2, 5]",luciferase signal [3]
O=c1c(-c2ccccc2)coc2cc(O)cc(O)c12,-1.41% (inactive),0.93 (inactive),1.2,1.12,40 AU (inactive)
C=C1CCC(C2CC(=O)OC2=O)C(=O)CCC2C1CC2(C)C (stereo not given),13.1% (inactive),0.84 (inactive),1.27,1.06,144 AU (inactive)
CCCCCc1c2c(cc(O)c1C(=O)O)OC(=O)c1c(cc(OC)cc1C(=O)CCCC)O2,4.81% (inactive),0.98 (inactive),1.07,1.05,48 AU (inactive)
COc1ccc(C(=O)CC(=O)O)c2c1C=CC(C)(C)O2,10.2% (inactive),0.95 (inactive),0.98,0.93,60 AU (inactive)
COc1ccc(-c2cc(=O)c3c(OC(C)=O)cc(OC(C)=O)cc3o2)cc1,-1.6% (inactive),0.89 (inactive),1.06,0.95,60 AU (inactive)
COc1ccc(-c2coc3c(O)c(OC)ccc3c2=O)cc1,11.6% (inactive),0.97 (inactive),1.1,1.06,100 AU (inactive)
O=C(O)c1cccc(O)c1O,4.23% (inactive),0.96 (inactive),1.23,1.19,20 AU (inactive)
CC(C)c1ccc2c(c1)CCC1[C@](C)(CN)CCC[C@]21C (stereo not given in full),0.884% (inactive),0.87 (inactive),0.95,0.83,48 AU (inactive)
O=C1C=CC2=C3c4cc(O)c(O)cc4CC3(O)COC2=C1O (stereo not given),27.6% (active),0.83 (inactive),1.07,0.89,32 AU (inactive)
Cc1cc(O)c(C)c(O)c1C(=O)O,-9.88% (inactive),0.88 (inactive),1.09,0.97,72 AU (inactive)
Cn1c(=O)[nH]c(=O)c2[nH]cnc21,5.61% (inactive),0.93 (inactive),1.22,1.13,52 AU (inactive)
Cc1cc(O)cc(O)c1C(=O)O,-6.2% (inactive),0.81 (inactive),1.09,0.88,124 AU (inactive)
O=C(O)c1cc2cc(Cl)ccc2[nH]1,-0.282% (inactive),1 (inactive),1.21,1.21,52 AU (inactive)
CCC(C(=O)O)c1ccccc1 (stereo not given),-10% (inactive),1.07 (inactive),1.08,1.15,76 AU (inactive)
CC12CCCC(O)(C1)C1CC(C)(C)C1CC2 (stereo not given),-1.62% (inactive),0.85 (inactive),1.27,1.07,128 AU (inactive)
COc1c2ccccc2nc2occc12,7.87% (inactive),1.02 (inactive),1.03,1.05,40 AU (inactive)
O=c1c(O)c(-c2ccccc2)oc2cc(O)ccc12,-10.2% (inactive),0.89 (inactive),0.98,0.88,264 AU (inactive)
CCOc1ccc(C(=O)c2ccc(OC)c(O)c2O)cc1,-3.36% (inactive),0.9 (inactive),0.9,0.81,68 AU (inactive)
C=C1[C@H]2CC[C@@]3(C)[C@H](c4ccoc4)OC(=O)C[C@]13O[C@H]1C[C@H](O)C(C)(C)[C@H](CC(=O)OC)[C@]12C,-1.87% (inactive),1.12 (inactive),0.91,1.02,8 AU (inactive)
COc1c(O)cc(O)cc1O,8.04% (inactive),1.07 (inactive),0.92,0.98,40 AU (inactive)
COc1ccc(-c2oc3ccccc3c(=O)c2O)cc1OC,8.6% (inactive),0.86 (inactive),1.06,0.91,52 AU (inactive)
CCOc1ccc(C(=O)c2ccc(O)c(O)c2O)cc1,-12.8% (inactive),0.88 (inactive),0.99,0.87,104 AU (inactive)
C=C(C)C1CC=C(CO)CC1 (stereo not given),1.85% (inactive),1.04 (inactive),0.95,0.99,68 AU (inactive)
CC(=O)c1c(O)cc(O)cc1O,-5.07% (inactive),1.24 (inactive),0.74,0.92,44 AU (inactive)
S=c1[nH]c2ccccc2s1,-1.67% (inactive),0.97 (inactive),1.13,1.09,48 AU (inactive)
